The full data set covers some 7,900 targets. This sample favours those with a hit. About 0.6% of all pairs of compound and target were hits.
compound: CC(C)(C)Cn1c(N)nc2ccc(-c3[nH]c(C(C)(C)C)nc3-c3ccc(F)cc3)nc21 [ralimetinib]; test: log2 fold change, soluble protein after heating vs DMSO (PISA); higher = thermal stabilisation; K562 cells, 10 uM, 30 min; active = over 0.2 and 3.5 SD of the protein, either way, in both replicates (recomputed)
In short: (§1)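 Quantification of soluble protein used TMTpro 16plex LC-MS/MS, with channel sums equalised. Samples were the supernatant after 21,000xg for 90 min of pooled aliquots from K562 cells (2×10^6 cells/mL) treated with 10 μM compound for 30 min, heated for 3 min over 48°C-58°C, and extracted in PBS with 0.5% NP-40 at 4°C. Values, from duplicates, describe thermal stability against control samples on a log2 fold-change scale.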

Chain of UniProt Q9ULP9 (Q9ULP9 whole entry, looked up): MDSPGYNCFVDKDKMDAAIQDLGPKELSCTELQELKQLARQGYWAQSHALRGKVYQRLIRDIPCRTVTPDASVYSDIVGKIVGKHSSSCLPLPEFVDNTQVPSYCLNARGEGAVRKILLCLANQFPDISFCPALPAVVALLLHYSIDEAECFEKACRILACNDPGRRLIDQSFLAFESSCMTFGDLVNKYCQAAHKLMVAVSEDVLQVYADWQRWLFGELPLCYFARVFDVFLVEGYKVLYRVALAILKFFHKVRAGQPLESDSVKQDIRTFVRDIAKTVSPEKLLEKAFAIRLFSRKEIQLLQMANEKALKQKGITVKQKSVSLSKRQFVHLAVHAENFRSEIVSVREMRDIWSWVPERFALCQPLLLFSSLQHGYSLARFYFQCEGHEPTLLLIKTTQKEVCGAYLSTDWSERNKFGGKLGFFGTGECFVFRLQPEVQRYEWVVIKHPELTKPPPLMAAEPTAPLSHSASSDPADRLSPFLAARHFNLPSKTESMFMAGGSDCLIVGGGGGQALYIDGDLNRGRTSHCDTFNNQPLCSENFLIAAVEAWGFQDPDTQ
Chain of UniProt A6NHR9 (A6NHR9 whole entry, looked up): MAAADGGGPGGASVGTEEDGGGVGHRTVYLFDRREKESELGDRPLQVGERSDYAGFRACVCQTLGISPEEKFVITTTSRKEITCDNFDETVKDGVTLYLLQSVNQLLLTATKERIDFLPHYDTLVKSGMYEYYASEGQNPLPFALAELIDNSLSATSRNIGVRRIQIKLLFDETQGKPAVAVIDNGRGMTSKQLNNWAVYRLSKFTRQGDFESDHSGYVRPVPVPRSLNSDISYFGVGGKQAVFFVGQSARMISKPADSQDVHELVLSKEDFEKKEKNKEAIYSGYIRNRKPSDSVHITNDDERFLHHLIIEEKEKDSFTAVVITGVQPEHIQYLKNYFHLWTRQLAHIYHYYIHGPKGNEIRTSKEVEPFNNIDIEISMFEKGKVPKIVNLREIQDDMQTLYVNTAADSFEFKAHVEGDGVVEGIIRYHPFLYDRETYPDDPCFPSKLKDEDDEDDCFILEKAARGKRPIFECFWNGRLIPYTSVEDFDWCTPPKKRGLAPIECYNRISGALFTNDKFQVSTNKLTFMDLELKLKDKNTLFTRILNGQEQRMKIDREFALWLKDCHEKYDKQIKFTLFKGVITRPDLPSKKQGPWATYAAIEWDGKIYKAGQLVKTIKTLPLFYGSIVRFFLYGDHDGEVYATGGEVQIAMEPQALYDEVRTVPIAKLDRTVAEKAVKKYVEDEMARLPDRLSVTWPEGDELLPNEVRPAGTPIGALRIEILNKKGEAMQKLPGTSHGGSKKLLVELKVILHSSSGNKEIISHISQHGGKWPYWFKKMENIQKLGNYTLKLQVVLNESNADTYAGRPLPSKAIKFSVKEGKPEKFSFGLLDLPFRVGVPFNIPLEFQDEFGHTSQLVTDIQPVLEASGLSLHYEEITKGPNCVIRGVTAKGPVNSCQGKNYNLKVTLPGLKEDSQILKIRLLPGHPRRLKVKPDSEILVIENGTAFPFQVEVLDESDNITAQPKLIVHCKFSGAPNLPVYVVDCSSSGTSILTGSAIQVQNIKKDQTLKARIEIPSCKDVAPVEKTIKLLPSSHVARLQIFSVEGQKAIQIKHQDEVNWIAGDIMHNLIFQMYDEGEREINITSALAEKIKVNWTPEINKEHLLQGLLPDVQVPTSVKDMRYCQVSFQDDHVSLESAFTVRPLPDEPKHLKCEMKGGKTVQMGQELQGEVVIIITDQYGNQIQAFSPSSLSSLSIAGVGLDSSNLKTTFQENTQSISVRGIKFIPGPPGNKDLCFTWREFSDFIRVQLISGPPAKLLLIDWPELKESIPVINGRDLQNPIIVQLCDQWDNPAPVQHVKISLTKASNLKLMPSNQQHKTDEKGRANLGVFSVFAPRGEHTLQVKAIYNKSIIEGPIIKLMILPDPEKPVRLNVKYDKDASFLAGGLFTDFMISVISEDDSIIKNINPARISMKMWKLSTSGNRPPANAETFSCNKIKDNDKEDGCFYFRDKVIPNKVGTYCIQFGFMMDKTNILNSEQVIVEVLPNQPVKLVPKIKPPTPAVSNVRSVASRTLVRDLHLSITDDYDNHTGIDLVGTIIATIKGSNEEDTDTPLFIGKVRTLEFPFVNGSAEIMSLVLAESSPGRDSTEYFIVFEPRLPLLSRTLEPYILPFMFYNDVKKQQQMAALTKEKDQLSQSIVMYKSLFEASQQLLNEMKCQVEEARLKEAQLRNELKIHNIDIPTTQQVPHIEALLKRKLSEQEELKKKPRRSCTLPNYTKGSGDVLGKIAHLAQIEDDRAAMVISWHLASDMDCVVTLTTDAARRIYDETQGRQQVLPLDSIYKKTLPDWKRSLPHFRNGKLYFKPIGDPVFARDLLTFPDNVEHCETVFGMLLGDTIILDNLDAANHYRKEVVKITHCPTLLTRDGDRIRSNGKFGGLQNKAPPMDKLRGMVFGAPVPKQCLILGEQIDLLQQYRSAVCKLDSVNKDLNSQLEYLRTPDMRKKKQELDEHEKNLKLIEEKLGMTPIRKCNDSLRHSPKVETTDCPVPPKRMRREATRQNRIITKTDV
Chain of UniProt P50225 (P50225 whole entry, looked up): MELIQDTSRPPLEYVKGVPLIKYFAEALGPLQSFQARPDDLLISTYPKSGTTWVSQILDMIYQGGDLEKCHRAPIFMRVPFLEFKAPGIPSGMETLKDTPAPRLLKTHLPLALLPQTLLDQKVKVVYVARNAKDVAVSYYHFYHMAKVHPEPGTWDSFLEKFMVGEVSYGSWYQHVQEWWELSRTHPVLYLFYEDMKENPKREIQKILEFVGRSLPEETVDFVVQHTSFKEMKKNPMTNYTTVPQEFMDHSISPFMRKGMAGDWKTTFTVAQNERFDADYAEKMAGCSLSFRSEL
Chain of UniProt Q9Y5W9 (Q9Y5W9 whole entry, looked up): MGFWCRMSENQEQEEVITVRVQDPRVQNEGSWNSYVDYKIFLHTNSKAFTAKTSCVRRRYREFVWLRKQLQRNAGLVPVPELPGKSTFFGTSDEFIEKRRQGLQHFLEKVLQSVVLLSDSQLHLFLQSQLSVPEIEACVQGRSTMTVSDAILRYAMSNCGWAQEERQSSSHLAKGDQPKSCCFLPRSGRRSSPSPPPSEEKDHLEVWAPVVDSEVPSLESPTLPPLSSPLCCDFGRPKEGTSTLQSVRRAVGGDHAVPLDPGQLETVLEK
Chain of UniProt P23497 (P23497 whole entry, looked up): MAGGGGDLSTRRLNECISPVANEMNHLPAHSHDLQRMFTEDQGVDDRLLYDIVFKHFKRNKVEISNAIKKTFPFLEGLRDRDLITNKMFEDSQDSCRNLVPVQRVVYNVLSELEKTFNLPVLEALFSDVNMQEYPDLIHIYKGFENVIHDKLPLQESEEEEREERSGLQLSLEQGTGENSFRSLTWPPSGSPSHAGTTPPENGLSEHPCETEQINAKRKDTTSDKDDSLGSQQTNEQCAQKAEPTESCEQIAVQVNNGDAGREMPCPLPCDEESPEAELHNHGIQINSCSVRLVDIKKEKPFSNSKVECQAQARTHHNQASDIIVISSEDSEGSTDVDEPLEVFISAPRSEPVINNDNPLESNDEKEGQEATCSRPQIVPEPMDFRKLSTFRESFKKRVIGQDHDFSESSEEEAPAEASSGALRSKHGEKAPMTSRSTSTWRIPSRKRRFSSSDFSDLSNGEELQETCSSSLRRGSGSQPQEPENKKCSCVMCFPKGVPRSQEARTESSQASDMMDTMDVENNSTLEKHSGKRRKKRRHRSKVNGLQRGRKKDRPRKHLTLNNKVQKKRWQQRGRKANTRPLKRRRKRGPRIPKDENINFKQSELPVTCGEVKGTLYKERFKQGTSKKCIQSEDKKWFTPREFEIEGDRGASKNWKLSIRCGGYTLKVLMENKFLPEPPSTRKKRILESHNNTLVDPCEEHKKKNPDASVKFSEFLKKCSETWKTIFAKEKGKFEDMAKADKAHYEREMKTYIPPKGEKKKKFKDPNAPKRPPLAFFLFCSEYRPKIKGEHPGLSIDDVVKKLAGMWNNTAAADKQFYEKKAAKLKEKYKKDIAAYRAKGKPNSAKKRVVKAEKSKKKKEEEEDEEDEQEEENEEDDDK
Chain of UniProt Q6P1M0 (Q6P1M0 whole entry, looked up): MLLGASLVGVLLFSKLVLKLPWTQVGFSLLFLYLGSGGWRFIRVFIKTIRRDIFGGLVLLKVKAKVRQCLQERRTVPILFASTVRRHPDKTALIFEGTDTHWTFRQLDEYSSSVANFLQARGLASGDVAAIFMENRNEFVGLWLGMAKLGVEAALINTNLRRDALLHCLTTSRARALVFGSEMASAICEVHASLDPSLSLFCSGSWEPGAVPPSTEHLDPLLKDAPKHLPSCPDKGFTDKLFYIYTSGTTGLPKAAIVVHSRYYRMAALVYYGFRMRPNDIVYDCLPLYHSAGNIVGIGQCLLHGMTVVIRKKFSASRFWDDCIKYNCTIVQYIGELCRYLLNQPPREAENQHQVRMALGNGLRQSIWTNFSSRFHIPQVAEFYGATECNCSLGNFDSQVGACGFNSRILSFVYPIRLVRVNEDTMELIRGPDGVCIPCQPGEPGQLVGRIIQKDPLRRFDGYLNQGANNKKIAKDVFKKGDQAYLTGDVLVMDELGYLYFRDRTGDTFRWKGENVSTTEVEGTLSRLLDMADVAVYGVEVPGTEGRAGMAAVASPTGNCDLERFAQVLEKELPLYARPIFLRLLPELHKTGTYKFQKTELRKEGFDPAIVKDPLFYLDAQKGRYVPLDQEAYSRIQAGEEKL
Chain of UniProt Q13242 (Q13242 whole entry, looked up): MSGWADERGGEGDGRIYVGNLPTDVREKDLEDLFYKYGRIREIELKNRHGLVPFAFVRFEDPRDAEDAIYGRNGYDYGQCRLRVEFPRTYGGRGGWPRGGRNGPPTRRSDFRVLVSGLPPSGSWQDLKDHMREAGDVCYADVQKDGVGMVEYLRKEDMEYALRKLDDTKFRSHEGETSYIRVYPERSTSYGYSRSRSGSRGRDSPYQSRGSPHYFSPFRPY
Chain of UniProt Q8N5G0 (Q8N5G0 whole entry, looked up): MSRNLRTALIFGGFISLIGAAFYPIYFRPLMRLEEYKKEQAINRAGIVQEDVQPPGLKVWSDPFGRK

| Target | log2 fold change |
| --- | --- |
| STK38 (UniProt Q15208) | 0.101 (inactive) |
| TBC1D24 (UniProt Q9ULP9) | -0.086 (inactive) |
| SMARCA4 (UniProt P51532) | 0.255 (inactive) |
| TAOK3 (UniProt Q9H2K8) | 0.009 (inactive) |
| SP100 isoform 4 (UniProt P23497) | 0.019 (inactive) |
| TBRG4 (UniProt Q969Z0) | -0.134 (inactive) |
| TIMM10B (UniProt Q9Y5J6) | 0 (inactive) |
| SMIM20 isoform 2 (UniProt Q8N5G0) | -0.056 (inactive) |
| SPTBN4 (UniProt Q9H254) | -0.032 (inactive) |
| TGFBI (UniProt Q15582) | -0.099 (inactive) |
| STARD3NL (UniProt O95772) | 0.038 (inactive) |
| TJP1 (UniProt Q07157) | 0.028 (inactive) |
| TANGO6 (UniProt Q9C0B7) | 0.197 (inactive) |
| TANK (UniProt Q92844) | 0.034 (inactive) |
| SRC isoform 2 (UniProt P12931) | -0.136 (inactive) |
| SUOX (UniProt P51687) | 0.012 (inactive) |
| SNRNP40 (UniProt Q96DI7) | -0.026 (inactive) |

| Target | log2 fold change |
| --- | --- |
| SNX11 (UniProt Q9Y5W9) | -0.001 (inactive) |
| TIMM13 (UniProt Q9Y5L4) | -0.008 (inactive) |
| SRSF9 (UniProt Q13242) | 0.199 (inactive) |
| SLC35F6 (UniProt Q8N357) | -0.18 (inactive) |
| SMCHD1 (UniProt A6NHR9) | 0.108 (inactive) |
| SP3 (UniProt Q02447) | 0 (inactive) |
| TBC1D20 isoform 3 (UniProt Q96BZ9) | -0.104 (inactive) |
| SYK (UniProt P43405) | 0.241 (inactive) |
| TIMM29 (UniProt Q9BSF4) | -0.101 (inactive) |
| SMARCE1 (UniProt Q969G3) | 0.163 (inactive) |
| SRSF4 (UniProt Q08170) | 0.125 (inactive) |
| SULT1A1 (UniProt P50225) | -0.029 (inactive) |
| SLC27A4 (UniProt Q6P1M0) | 0.003 (inactive) |
| SSB (UniProt P05455) | 0.017 (inactive) |
| TLK2 isoform 2 (UniProt Q86UE8) | -0.003 (inactive) |
| TMBIM1 (UniProt Q969X1) | 0.264 (inactive) |

compound: CC(C)(O)CC(=O)NCCn1ccc2ncnc(Nc3ccc(Oc4cccc(C(F)(F)F)c4)c(Cl)c3)c21; test: as above
In short: as §1

| Target | log2 fold change |
| --- | --- |
| STK38 (UniProt Q15208) | -0.085 (inactive) |
| TBC1D24 (UniProt Q9ULP9) | -0.057 (inactive) |
| SMARCA4 (UniProt P51532) | 0.027 (inactive) |
| TAOK3 (UniProt Q9H2K8) | -0.011 (inactive) |
| SP100 isoform 4 (UniProt P23497) | 0.011 (inactive) |
| SLC35B4 (UniProt Q969S0) | 0.098 (inactive) |
| TBRG4 (UniProt Q969Z0) | -0.578 (active) |
| TIMM10B (UniProt Q9Y5J6) | -0.07 (inactive) |
| SMIM20 isoform 2 (UniProt Q8N5G0) | -0.061 (inactive) |
| SPTBN4 (UniProt Q9H254) | -0.025 (inactive) |
| TGFBI (UniProt Q15582) | 0.244 (inactive) |
| STARD3NL (UniProt O95772) | -0.014 (inactive) |
| TJP1 (UniProt Q07157) | -0.02 (inactive) |
| TANGO6 (UniProt Q9C0B7) | -0.153 (inactive) |
| TANK (UniProt Q92844) | -0.024 (inactive) |
| SRC isoform 2 (UniProt P12931) | -0.22 (inactive) |
| SUOX (UniProt P51687) | -0.022 (inactive) |
| SNRNP40 (UniProt Q96DI7) | 0.086 (inactive) |
| SNX11 (UniProt Q9Y5W9) | 0.085 (inactive) |

| Target | log2 fold change |
| --- | --- |
| TIMM13 (UniProt Q9Y5L4) | -0.145 (inactive) |
| TATDN2 (UniProt Q93075) | 0.102 (inactive) |
| SRSF9 (UniProt Q13242) | 0.219 (inactive) |
| SLC35F6 (UniProt Q8N357) | 0.061 (inactive) |
| SMCHD1 (UniProt A6NHR9) | 0.068 (inactive) |
| SP3 (UniProt Q02447) | 0.022 (inactive) |
| TBC1D20 isoform 3 (UniProt Q96BZ9) | -0.087 (inactive) |
| SYK (UniProt P43405) | -0.1 (inactive) |
| TIMM29 (UniProt Q9BSF4) | 0.008 (inactive) |
| SMARCE1 (UniProt Q969G3) | -0.043 (inactive) |
| SRSF6 (UniProt Q13247) | 0.234 (inactive) |
| SRSF4 (UniProt Q08170) | 0.088 (inactive) |
| SULT1A1 (UniProt P50225) | -0.104 (inactive) |
| SLC27A4 (UniProt Q6P1M0) | 0.072 (inactive) |
| SSB (UniProt P05455) | 0.001 (inactive) |
| TLK2 isoform 2 (UniProt Q86UE8) | -0.077 (inactive) |
| TMBIM1 (UniProt Q969X1) | 0.16 (inactive) |
| STK11IP (UniProt Q8N1F8) | -0.131 (inactive) |
